Assay outcomes deposited in PubChem by National Center for Advancing Translational Sciences (NCATS).
An excerpt weighted towards active compounds, which were near 2.2% of everything screened.
Mito fusion act = mitochondrial division inhibition or fusion activation; S. cerevisiae fusion-defective mutant growth rescue, CellTiterGlo 48 h; Potency, µM (titrated, usually from 46.1 µM), usual class: activators; 320,000 compounds, 0.23% hits; note: nearly all actives have a fitted effect of over 45% in size
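Growth-rescue viability read-out: after 48 h at the non-permissive 37C in glycerol/ethanol YPEG, yeast mitochondrial fusion mutants are measured by CellTiterGlo luminescence; compounds (23 nl pinned per well) restoring growth score as division inhibitors or fusion activators.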
Abeta yeast res = A-beta toxicity reversal in yeast. yeast expressing A-beta42, growth rescue, OD600, 48 h; response scale: 0% DMSO, 100% iron-clioquinol control. Potency, µM (top dose mostly 46.1 µM), most hits filed as activators. 410,000 compounds, 0.063% hits. AID 1347071; note: nearly all actives have a fitted effect of over 55% in size
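Yeast growth medium received pinned compounds, then yeast cells expressing toxic A-beta were added; plates incubated at 30 C for 48 hr. Growth read as absorbance at 600 nm, normalized to DMSO and equimolar FeCl3 plus clioquinol controls.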
TDP-43 yeast inh = inhibitors of TDP-43 toxicity in yeast; TDP-43 expressing yeast growth rescue, BacTiter-Glo, 24 h; Potency, µM (highest dose often 46.1 µM), actives largely listed as activators; 410,000 compounds, 1.8% hits; note: nearly all actives have a fitted effect of over 50% in size
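Growth rescue of TDP-43-toxic yeast measured as ATP luminescence (BacTiter-Glo). Cells grown to mid-log in raffinose, induced in galactose at OD600=0.02, exposed to compound 24 hr at 30 deg C.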
ERG Ets-DNA blk = ERG Ets/DNA interaction inhibition; fluorescence polarization, His-ERG Ets domain / labelled DNA; AID 624246; 370,000 compounds, 0.028% hits; Potency, µM (doses to about 76.9 µM), usual class: inhibitors; active = well fitted inhibition curve with a large enough effect in the polarisation, with a control signal flat; inconclusive = small, poorly fitted or top-dose-only effect, or effect the other way, or a change in a side signal; inactive = no such curve, though single readings can be large or run the other way; the % refers to the polarisation;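 note: polarization taken with two DNA probes labelled with fluorescein and Texas red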
Target sequence (P11308 whole entry, looked up, the tested form may be a part): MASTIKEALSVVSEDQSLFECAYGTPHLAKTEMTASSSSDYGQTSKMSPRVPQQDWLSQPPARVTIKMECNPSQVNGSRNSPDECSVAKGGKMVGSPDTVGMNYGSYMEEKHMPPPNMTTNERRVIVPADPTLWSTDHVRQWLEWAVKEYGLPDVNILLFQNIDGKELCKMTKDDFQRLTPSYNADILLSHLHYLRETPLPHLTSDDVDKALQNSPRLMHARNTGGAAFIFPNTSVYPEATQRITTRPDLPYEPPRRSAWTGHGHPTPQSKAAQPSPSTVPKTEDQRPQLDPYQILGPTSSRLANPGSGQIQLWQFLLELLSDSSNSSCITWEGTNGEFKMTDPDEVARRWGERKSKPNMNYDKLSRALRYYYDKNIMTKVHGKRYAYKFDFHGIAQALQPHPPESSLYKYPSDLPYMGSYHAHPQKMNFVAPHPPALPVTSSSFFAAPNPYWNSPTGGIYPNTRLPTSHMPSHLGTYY
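His-tagged ERG Ets domain (1 uM in the protein solution; 300mM KCl, 50mM Tris-HCl, 1mM EDTA, 1mM DTT, pH 7.5) received compound, then a probe mix of 5 nM fluorescein-DNA and 100nM Texas-615-DNA. Fluorescence polarization was read for both dyes.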
aSyn yeast inh = alpha-synuclein toxicity inhibition in yeast | 370,000 compounds, 0.14% hits | Yeast expressing alpha-synuclein, growth rescue, BacTiter-Glo, 24 h | Potency, µM (highest dose often 46.1 µM), most hits filed as activators; note: nearly all actives have a fitted effect of over 65% in size
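Rescue of yeast growth: cells expressing toxic alpha-synuclein, induced in galactose at OD600 0.02, incubated with compound 24 h at 30 C. ATP luminescence quantified growth; inhibitors of toxicity appear as activators.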
FUS yeast rescue = rescues growth of FUS-expressing yeast | S. cerevisiae FUS-expressing, growth rescue, OD600, 24 h | Potency, µM (series often up to 76.6 µM), hits mostly activators | 390,000 compounds, 0.24% hits; note: nearly all actives have a fitted effect of over 55% in size
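Absorbance at 600 nm, taken 24hr after compound addition, measured rescue of FUS-yeast growth at 30C. Induction used 2% galactose with seeding at OD 0.005. Controls: CP55940 from 92uM final, DMSO only.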
Of the large screens only hits and unclear results are named; the others gave an inactive call. Unless noted, calls come from the whole dose curve; as a rule, active = well fitted curve in the direction sought with a large enough effect; inconclusive = small, poorly fitted or top-dose-only effect, or another doubt; inactive = no such curve, though single readings can be large; an effect the other way counts as inactive or inconclusive.

CCOc1cc(-c2nc(-c3ccccc3)c(-c3cc([N+](=O)[O-])ccc3C)[nH]2)ccc1O	Mito fusion act 14µM, FUS yeast rescue inconclusive
Cc1ccc(C2(C)NC(=O)N(CC(=O)N3c4ccccc4NC(=O)CC3C)C2=O)cc1 (configuration not stated)	aSyn yeast inh 3.5µM
CCC(C)(C)C(=O)O[C@H]1C[C@@H](C)C=C2C=C[C@H](C)[C@H](CC[C@@H]3C[C@@H](O)CC(=O)O3)[C@H]21	TDP-43 yeast inh 14.1µM
Cc1ccccc1Cn1c(SCc2ccc(C(=O)NC(C)c3ccccc3)cc2)nc2ccncc21 (configuration not stated)	none (no result: Mito fusion act, aSyn yeast inh)
Cc1ccsc1/C=N/NC(=O)Cc1ccc(Cl)cc1	none
CCOC(=O)/C(=N\Nc1cccc(Cl)c1)Sc1nnc(-c2ccc(OC)cc2)n1C	TDP-43 yeast inh 32µM (no result: ERG Ets-DNA blk, FUS yeast rescue)
Cc1cc(Cl)ccc1NC(=O)CN1C(=O)COc2ccc(S(=O)(=O)Nc3ccccc3)cc21	none (no result: Mito fusion act, aSyn yeast inh)
Cc1cc2ccccc2n1CCNC(=O)C(C)(C)C	ERG Ets-DNA blk 22.4µM
CCc1ccc(CNC(=O)CN2C(=O)c3cccnc3Oc3ccc(C)cc32)cc1	none (no result: Mito fusion act, aSyn yeast inh)
Cc1ccc(C(=O)NCC(c2cccs2)S(=O)(=O)c2cccs2)cc1 (configuration not stated)	TDP-43 yeast inh inconclusive, FUS yeast rescue inconclusive (no result: Mito fusion act, aSyn yeast inh)
O=C(Nc1c(Cl)cc([N+](=O)[O-])cc1Cl)c1cc(Cl)cc(Cl)c1O	none (no result: Mito fusion act, Abeta yeast res, TDP-43 yeast inh, ERG Ets-DNA blk, FUS yeast rescue)
Cc1cc(Cl)ccc1NC(=O)C1CCN(S(=O)(=O)c2ccc3[nH]c(=O)ccc3c2)CC1	none (no result: Mito fusion act)
N#Cc1ccccc1NC(=O)Cn1cnc2onc(-c3cccc(F)c3)c2c1=O	none (no result: Mito fusion act, aSyn yeast inh)
Cc1cnc(C=NNC(N)=S)c2cccc(N)c12	none (no result: Mito fusion act, FUS yeast rescue)
COc1ccc(C2=CCN(C)C(=O)N2c2ccc([N+](=O)[O-])cc2)cc1	none (no result: Mito fusion act, Abeta yeast res, TDP-43 yeast inh, ERG Ets-DNA blk, aSyn yeast inh)
COc1ccccc1-c1noc(-c2ccc(NCC3CCCO3)c([N+](=O)[O-])c2)n1 (configuration not stated)	none (no result: Mito fusion act, aSyn yeast inh)
O=C(Nc1cccc(C(F)(F)F)c1)N1CC2CCCN2c2ccccc21 (configuration not stated)	none (no result: Mito fusion act, aSyn yeast inh)
COc1ccc(-c2csc(C)n2)cc1Br	TDP-43 yeast inh 11µM
CCC(C)Sc1nc2c(c(=O)n1C)SC(C)C2 (configuration not stated)	TDP-43 yeast inh 18µM
COCC#Cc1ccc(CC[C@H]2O[C@H]3CC[C@@H](CO)O[C@H]3C[C@H]2n2cc(C(C)(C)O)nn2)cc1	none (no result: Mito fusion act, Abeta yeast res, TDP-43 yeast inh, ERG Ets-DNA blk, aSyn yeast inh)
NC(=S)NN=Cc1nccc2c(C(F)(F)C(F)(F)C(F)(F)F)cccc12	TDP-43 yeast inh inconclusive, aSyn yeast inh 7.08µM (no result: Mito fusion act, ERG Ets-DNA blk)
COc1ccc(-c2cc(C3CC3)nc(N)c2C#N)cc1	none
O=C1CSc2ccc(C(=O)N3CCCC(C(=O)N4CCCCC4)C3)cc2N1 (configuration not stated)	none (no result: Mito fusion act, Abeta yeast res, TDP-43 yeast inh, ERG Ets-DNA blk, aSyn yeast inh)
Cc1ccc(Sc2cnccc2C#N)cc1	TDP-43 yeast inh 13µM
CC(C)(C)C(=O)C1=C(O)C(=O)N(Cc2ccccc2)C1c1ccccc1Cl (configuration not stated)	TDP-43 yeast inh 13µM
Cc1ccc(-n2ncc3c(NCc4ccccc4)ncnc32)cc1	none
CC1=C(C(=O)N(C(C)C)C(C)C)CC(CC(=O)NCC2CCCCC2)C(=O)N1Cc1ccc(C(C)(C)C)cc1 (configuration not stated)	TDP-43 yeast inh 37µM, FUS yeast rescue inconclusive (no result: Mito fusion act, Abeta yeast res, ERG Ets-DNA blk, aSyn yeast inh)
O=C(CSc1ccc2c(c1)OCCO2)Nc1ccc(Cl)cn1	TDP-43 yeast inh 11.2µM
CCc1c(-c2ccccc2)nc2ccccc2c1C(=O)NCc1ccc(C)cc1	TDP-43 yeast inh 35µM, FUS yeast rescue inconclusive (no result: Mito fusion act, aSyn yeast inh)
CN(C)c1ccc(/C=C/c2ccnc3ccc(O)cc23)cc1	none (no result: Mito fusion act, Abeta yeast res, TDP-43 yeast inh, ERG Ets-DNA blk, FUS yeast rescue)
COc1cc(-c2cc(-c3ccc(O)cc3)nc(N)c2C#N)ccc1O	none
CC(C)c1cc(C(C)C)c(S(=O)(=O)NCC(=O)N2CCN(c3ncccn3)CC2)c(C(C)C)c1	none (no result: Mito fusion act, Abeta yeast res, TDP-43 yeast inh, ERG Ets-DNA blk, aSyn yeast inh)
COc1ccccc1NC(=O)N1CCN(c2nnc(C)c3c(C)n(-c4ccccc4)nc23)CC1	none (no result: Mito fusion act, aSyn yeast inh)
COc1ccc(S(=O)(=O)NCc2ccc3c(c2)cc(C)n3C)cc1	ERG Ets-DNA blk 35µM
COC(=O)c1ccc(COc2ccc(C(=O)c3ccccc3)cc2)o1	TDP-43 yeast inh 11µM
Cc1cc2cc(CNS(=O)(=O)c3ccccc3)ccc2n1C	ERG Ets-DNA blk 11µM, FUS yeast rescue inconclusive
CCOc1ccc2nc(SCC(=O)NCc3ccco3)sc2c1	TDP-43 yeast inh 14µM
CCc1nc2ccc(C(=O)Nc3cccc(OC)c3)cn2c1N(C)CCCc1ccccc1	TDP-43 yeast inh 35µM, FUS yeast rescue inconclusive (no result: Mito fusion act, ERG Ets-DNA blk)
Cc1nc2nc(C)c(NS(=O)(=O)c3ccc(F)cc3)c(=O)n2[nH]1	none (no result: Mito fusion act, aSyn yeast inh)
Cc1ccccc1N=C1SC(CC(=O)Nc2ccc3ccccc3c2)C(=O)N1Cc1ccccn1 (configuration not stated)	TDP-43 yeast inh 28.2µM, aSyn yeast inh inconclusive
C#CCOc1ccc(/C=C2/C(=O)ON=C2C)cc1Cl	TDP-43 yeast inh inconclusive
Cc1nn(-c2ccccc2)c2c1C1(C(=O)Nc3ccccc31)N1C(=N2)Sc2ccccc21 (configuration not stated)	Mito fusion act 17.8µM
CC(C)c1cc(C(C)C)c(S(=O)(=O)NC(c2ccccn2)C23CC2C3)c(C(C)C)c1 (configuration not stated)	TDP-43 yeast inh 22µM, aSyn yeast inh inconclusive, FUS yeast rescue inconclusive (no result: Mito fusion act, ERG Ets-DNA blk)
CCOc1ccccc1NC(=O)c1ccccc1NC(=O)c1ccco1	none
